Most compounds without a hit are left out; they make up all but 0.85% or so of the library.
Akt phos inh = HTS Assay for Inhibitors of Akt Phophorylation: Primary Screen. activity change, % for hits at 50 µM. 360,000 tested, 0.32% active. Neuro2A IGF-stimulated pAkt S473 HTRF, 20 min; active compounds read low; in the data active = activity change below about -80%; inconclusive = mostly about -51% to -80%; also: % is scaled to controls: 0 for no effect and ±100 for the full control effect
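Neuro2A cells (4,500/well, DMEM with 0.5% FBS) were treated with compound at a single 50 µM final concentration, stimulated with 6 nM IGF for 20 min at 37 °C, and lysed. Phospho-Akt Ser473 was read by HTRF as 665/615 ratio ×10^4.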
GRP78 ERSR act = qHTS for Inducers of the Endoplasmic Reticulum Stress Response (ERSR) in Human Glioma: qHTS; U87-MG GRP78 promoter luciferase reporter, 16 h; Potency, µM, for inactives: at the highest dose activation, actives largely listed as activators; 420,000 tested, 0.02% active; also: potency is read from the fitted curve at half-maximal effect; series mostly up to about 76 µM; % of control where 0% means no effect; nearly all actives have a fitted effect of over 35% in size
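ERSR induction read as luciferase luminescence (Bright-Glo, 10 min at room temperature) in stably transfected human U87-MG glioma cells exposed to compounds for 16 h, using GRP78 as sensor.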
Mm-Cpn inhibitor = Inhibitors of TCP-1 ring complex (TRiC) of Methanococcus maripaludis (MmCpn): qHTS | 330,000 tested, 0.031% active | purified Mm-Cpn ATPase, ADP Transcreener TR-FRET | Chaperonin Mm-Cpn (Methanococcus maripaludis) | Potency, µM (series often up to 76.9 µM), without a hit: top-dose activity, negative = inhibition, hits mostly inhibitors; also: potency is read from the fitted curve at half-maximal effect; % is scaled to controls: 0 for no effect and ±100 for the full control effect; nearly all actives have a fitted effect of over 80% in size
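Purified archaeal chaperonin (25 nM final) was preincubated with compound for 10 min at 37°C, then ATP (10 uM final) was added for 30 min at 37°C in Tris pH 7.4/KCl/MgCl2/DTT buffer. ADP was quantified by HTRF Transcreener TR-FRET.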
CCT modulator = High-Throughput Screening for Modulators of Cytosolic Chaperonin Activity | 360,000 tested, 0.3% active | purified chaperonin ATPase assay, HTRF ADP detection, 30 min | AID 651819, 2012 | activity change, % (no concentration beside the values), hits read low; in the data active = activity change below about -30%; also: % is scaled to controls: 0 for no effect and ±100 for the full control effect
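First, chaperonin was dispensed at 40 nM or 20 nM final depending on batch activity. Next, compounds were pinned at 76 uM and ATP added at 10 uM. After 30 min at 37 °C, ADP detection reagents ran 30 min at ambient temperature.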
IDH1 R132H inh = qHTS for Inhibitors of mutant isocitrate dehydrogenase 1 (IDH1): qHTS. Isocitrate dehydrogenase [NADP] cytoplasmic (Homo sapiens), O75874. IDH1-R132H enzyme, NADPH consumption, diaphorase/resazurin fluorescence. Potency, µM (top dose mostly 76.6 µM), without a hit: top-dose activity change, negative = inhibition, usual class: inhibitors. 390,000 tested, 0.093% active; also: potency is read from the fitted curve at half-maximal effect; % is scaled to controls: 0 for no effect and ±100 for the full control effect; nearly all actives have a fitted effect of over 65% in size
Target sequence (O75874 whole entry R132H, stated change not applied): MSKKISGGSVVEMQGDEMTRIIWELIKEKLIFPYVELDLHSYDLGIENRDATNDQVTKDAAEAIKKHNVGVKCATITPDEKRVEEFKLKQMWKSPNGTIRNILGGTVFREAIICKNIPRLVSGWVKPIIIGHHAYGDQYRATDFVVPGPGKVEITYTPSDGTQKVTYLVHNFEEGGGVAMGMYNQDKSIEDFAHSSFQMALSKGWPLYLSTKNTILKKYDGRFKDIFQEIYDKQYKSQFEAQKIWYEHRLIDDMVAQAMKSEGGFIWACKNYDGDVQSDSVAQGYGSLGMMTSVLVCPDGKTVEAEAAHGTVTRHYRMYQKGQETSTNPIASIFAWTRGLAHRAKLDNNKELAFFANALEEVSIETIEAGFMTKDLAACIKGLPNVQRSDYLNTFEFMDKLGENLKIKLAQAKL
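IDH1-R132H (0.5 ug/mL) preincubated 30 min with compound, then NADPH (0.016 mM) and alpha-KG (2 mM) added; 80 min at RT, pH 7.5. Remaining NADPH coupled via diaphorase/resazurin to fluorescence (540/590 nm); concentration-response curves normalized to no-enzyme control.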
GLS inhibitor = qHTS for Inhibitors of Glutaminase (GLS) | GLS enzymatic activity, qHTS titration | 410,000 tested, 0.21% active | Potency, µM (series often up to 45.5 µM), for inactives: top-dose activity change, negative = inhibition, most hits filed as inhibitors | Glutaminase kidney isoform, mitochondrial (Homo sapiens), O94925; also: potency is read from the fitted curve at half-maximal effect; % is scaled to controls: 0 for no effect and ±100 for the full control effect
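Two-point fluorescence kinetic (t0, 30 min RT) for hKGA; glutamate detected via glutamate oxidase–HRP–Amplex Red. Substrate: 1 mM L-glutamine solution; buffer 45 mM KH2PO4, pH 8.2.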
An asterisk follows results filed as active; i = inactive; ? = inconclusive; / = not tested or not shown. Unless noted, calls follow the shape of the dose curve; as a rule, active = well fitted curve in the direction sought with a large enough effect; inconclusive = small, poorly fitted or top-dose-only effect, or another doubt; inactive = no such curve, though single readings can be large; an effect the other way counts as inactive or inconclusive.

SMILES | Akt phos inh | GRP78 ERSR act | Mm-Cpn inhibitor | CCT modulator | IDH1 R132H inh | GLS inhibitor
Cc1cc(C(=O)Nc2ccccc2-c2nc(CNC(=O)c3ccc(F)cc3F)c(C)o2)c(C)o1 | / | 0.5% | / | / | / | /
N#CCCn1c(C2CCCCC2)nc2ccccc21 | -121.5%* | -6.0% | 0.7% | -9.8 | 10.3% | -2.2%
O=C(NCc1cccs1)N[C@@H](Cc1ccccc1)C(=O)O | i | 1.1% | 0.2% | 0.2 | 0.9% | 1.5%
Clc1ccc(CSc2nnc([C@@H]3CCCN3)o2)cc1Cl | -106.2%* | -1.0% | -0.1% | -3.3 | 8.2% | -13.5%
Cc1c(C(=O)N2CC3CCC2C3)sc2ncnc(NCc3ccco3)c12 (configuration not stated) | / | -3.5% | / | / | / | /
COCc1ccc(CN2CCOc3ccc(C4=CCCCC4)cc3C2)o1 | / | -0.2% | / | / | / | /
CCc1noc(C)c1C(=O)N1CCOc2ccc(CN3CCCC(C(=O)c4cccnc4)C3)cc2C1 (configuration not stated) | / | -4.7% | / | / | / | /
CCCCN(C(=O)c1ccc(N2C(=O)c3ccccc3C2=O)cc1)c1c(N)n(CC(C)C)c(=O)[nH]c1=O | i | -7.0% | -4.3% | -2.3 | -5.9% | -21.2%
CCN(CC)CCCN1C(=O)C(O)=C(C(=O)c2cc3cccc(OC)c3o2)C1c1ccncc1 (configuration not stated) | -89.8%* | -3.0% | -11.2% | 2.5 | 0.2% | 10.8%
CCc1ccccc1N(CC(=O)N1CCc2ccccc2C1)S(C)(=O)=O | i | -2.4% | 1.5% | -31.0* | -4.9% | 3.0%
Cc1ccc(CON=C2CCN(c3ncc(C(F)(F)F)cc3Cl)CC2)cc1 | -111.6%* | -1.2% | 2.7% | -1.8 | 6.9% | -7.9%
CCC1CN(CCNC(=O)c2ccccc2-n2cccn2)Cc2cc(OC)ccc2O1 (configuration not stated) | / | -4.1% | / | / | / | /
C=CCOc1ccc(C(=O)/C=C2/C(=O)Nc3ccccc32)cc1 | i | 2.3% | -2.4% | -44.9* | -0.7% | -0.3%
CC1(C)CC[C@]2(C(=O)O[C@@H]3OC(CO)[C@@H](O)[C@H](O)[C@H]3O)CC[C@]3(C)C(=CCC4[C@@]5(C)CC[C@H](O[C@@H]6OC(C(=O)O)[C@@H](O)[C@H](O)[C@H]6O)C(C)(C)C5CC[C@]43C)[C@@H]2C1 (some centres not stated) | i | -4.7% | -3.0% | -1.5 | -3.0% | ?
O=C1c2ccccc2C(=O)N1c1nccs1 | i | -1.0% | / | -0.5 | -14.5% | 0.6%
CN(C(=O)COC(=O)CNS(=O)(=O)/C=C/c1ccccc1)C1CCS(=O)(=O)C1 (configuration not stated) | -123.1%* | -4.2% | -6.6% | 1.1 | 12.3% | -1.6%
O=C(O)CCCC(=O)Nc1ccc(Cl)cc1 | i | -3.9% | -3.0% | -64.9* | 3.9% | 0.8%
CCOC(=O)C1=C(c2ccccc2)NC(=O)NC1c1cc(Br)c(O)c(OC)c1 (configuration not stated) | i | -0.7% | -1.0% | 2.6 | -12.8% | 30.5%
Cc1cc(C#N)c2ccccc2n1 | -108.8%* | 0.9% | -1.8% | -1.1 | 3.5% | 0.5%
CCC(COC)NC(=O)c1cnn(-c2ncc3c(n2)-c2ccccc2CC3)c1C (configuration not stated) | / | -0.7% | / | / | / | /
O=C(CC(c1ccccc1)C1CCCCC1=O)c1ccco1 (configuration not stated) | i | -9.0% | -1.3% | -0.5 | 11.6% | 0.5%
COc1cccc(C2C(C#N)=C(N)OC3=C2C(=O)CC(c2ccco2)C3)c1OCc1ccc(F)cc1 (configuration not stated) | i | -4.3% | -4.5% | -1.7 | 8.4% | 12.5%
CCOC(=O)N1CCN(S(=O)(=O)c2ccc(OCC)c(C)c2)CC1 | i | -5.0% | 0.8% | 0.3 | 5.7% | 0.9%
Cc1cccc(-n2ncc(C#N)c2N)c1 | i | -3.1% | 1.1% | -2.1 | -3.8% | 6.1%
S=c1[nH]nc(-c2cc(-c3ccccc3)n[nH]2)n1/N=C/C=C/c1ccco1 | i | 0.0% | -0.2% | 1.7 | -0.8% | 3.98µM*
SMILES | Akt phos inh | GRP78 ERSR act | Mm-Cpn inhibitor | CCT modulator | IDH1 R132H inh | GLS inhibitor
COc1cc(=O)n2c(c1C(=O)N(C)Cc1ccsc1)CCN(Cc1cnn(C)c1C)CC2 | / | -1.7% | / | / | / | /
CC(C)COC(=S)Nc1ccccc1 | -108.2%* | 4.3% | 0.3% | -0.8 | 3.4% | -8.1%
Cc1ccc(NC(=O)/C(=C/c2ccco2)c2ccccc2)c(C)c1 | -129.2%* | -4.0% | 0.0% | -1.5 | 2.7% | 1.8%
CC(C)C(NC(=O)OC(C)(C)C)C(=O)N1CCCC1C(=O)NC(Cc1ccccc1)C(N)=O (configuration not stated) | -111.6%* | 9.7% | -13.6% | 1.0 | -8.0% | 3.9%
COc1ccc2sc(-c3ccc(S(C)(=O)=O)cc3)c(-c3ccc(SC)cc3)c2c1 | i | -0.7% | 20µM* | -0.6 | 2.2% | -1.3%
COCCn1c(Br)nc2c1c(=O)n(C)c(=O)n2C | i | -4.8% | -7.0% | -41.7* | -9.3% | 0.0%
COc1cc(=O)n2c(c1C(=O)N(C)Cc1cscn1)CCN(C(=O)c1ccc(C)c(C)c1)CC2 | / | -4.3% | / | / | / | /
O=C(COc1ccc2c(c1)OCO2)Nc1ccc2c(c1)oc1ccccc12 | -96.1%* | -2.8% | -0.4% | -4.4 | 0.0% | -1.6%
O=C(CCc1ccccc1)c1ccc2c(c1)OCCCO2 | i | 5.7% | 0.7% | 0.5 | 2.7% | 0.6%
COc1ccccc1N1CCN(Cc2nc(N)nc(Nc3ccc(C)c(Cl)c3)n2)CC1 | i | -4.9% | -4.3% | -33.6* | -0.3% | -3.4%
O/N=C1\CCc2cc(Cl)ccc21 | -102.0%* | -1.3% | 2.2% | -0.3 | 8.1% | 10.3%
CC(C)(C)CC(=O)OCC(=O)[C@@]12OC(C)(C)O[C@@H]1C[C@H]1[C@@H]3CCC4=CC(=O)C=C[C@]4(C)[C@@]3(F)[C@@H](O)C[C@]12C | / | -4.1% | / | / | / | -17.0%
O=C(NCc1ccccn1)c1ccc(CS(=O)(=O)Cc2ccc(Cl)cc2)o1 | -126.2%* | -3.6% | -3.4% | 1.0 | 1.2% | 7.1%
CC1=C(C#N)C(=O)NC(=O)/C1=C\c1ccc(-c2cc(C)c(C)cc2[N+](=O)[O-])o1 | i | -3.5% | -2.7% | -3.8 | ? | 11.2µM*
Cc1ccc(S(=O)(=O)Nc2ccc(O)c(Sc3ncn[nH]3)c2)cc1 | i | -3.1% | 3.8% | -0.7 | 4.7% | 41.5%
CCCCCNC(=O)CCn1c(=O)oc2ccccc21 | i | -2.2% | -1.2% | -1.4 | -2.2% | 12.2%

Compound activity from PubChem.
